Measurements taken from PubChem BioAssay AID624202 (National Center for Advancing Translational Sciences (NCATS), 2012).
Among all 380,000 compounds or so, about 4,000 (1.1%) were called active. Roughly 3% stayed inconclusive and do not appear here. The entries come from a sample that favours actives as a whole. Values without a mark were called inactive. Calls follow the shape of the dose curve; as a rule, active = well fitted activation curve with a large enough effect; inconclusive = small, poorly fitted or top-dose-only effect; inactive = no such curve, though single readings can be large or run the other way.

test: qHTS Assay to Identify Small Molecule Activators of BRCA1 Expression; conditions: MCF7-BRCA1-FFLuc reporter, luminescence, 48 h; series mostly up to 46.1 µM; activation: at the top concentration; also: nearly all actives have a fitted effect of over 80% in size
Description: Functionally, BRCA1 has been implicated in a wide array of cellular activities, including DNA damage repair, cell-cycle checkpoint control, growth inhibition, apoptosis, transcriptional regulation, chromatin remodeling, protein ubiquitylation, and mammary stem cell self-renewal and differentiation. Reduction in BRCA1 levels is associated with an increase in tumor growth and resistance to anti-estrogenic agents, such as tamoxifen, while an increase in BRCA1 expression leads to cell growth arrest and apoptosis. […] The frequent loss of BRCA1 expression in invasive breast cancers in the absence of somatic mutation has been attributed to numerous mechanisms, including hypermethylation of the BRCA1 promoter, exaggerated ubiquitylation of BRCA1 protein, and improper intracellular localization. […] Basal-like breast cancers (BLBCs) are associated with an aggressive clinical course, resistance to chemotherapy, and typically lack expression of estrogen receptor (ER), progesterone receptor (PR), and epidermal growth factor receptor 2 (HER2). BLBCs account for 10-17% of all breast cancers, have few therapeutic options, and are considered the biggest unmet need in the treatment of breast cancer. Conversely, tumors which maintain expression of functional BRCA1 are almost uniformly luminal type cancers, and are accordingly associated with more indolent clinical courses, responsiveness to endocrine therapies, and improved survival.
As such, it is possible that an increase in BRCA1 expression would enable cellular differentiation and restore tumor suppressor function, resulting in delayed tumor growth and less aggressive, more treatable breast cancers. The long term goal of this proposal is to develop a novel prevention or therapeutic agent for breast cancer patients. To accomplish this goal, the overall objective of this proposal is to access the resources provided by the NIH Molecular Libraries Roadmap Initiative and the Molecular Libraries Probe Production Centers Network (MLPCN) to discover and develop new chemical activator probes that will increase BRCA1 expression and function.
NIH Molecular Libraries Probe Production Network [MLPCN]
NIH Chemical Genomics Center [NCGC]
PI Name: Lisa Harlan-Williams, University of Kansas Medical Center
5microl of MCF7-BRCA1-FFLuc cell suspension (400 cells/microl in phenol-red free MEM) are dispensed into Greiner white solid bottom 1536-well assay plates, yielding a final well density of 2000 cells/well. Plates are incubated for 2 hours at 37 degrees C in 5% humidified CO2 to allow cell attachment. Compounds are then transferred via Kalypsys pin tool equipped with 1536-pin array (10nl slotted pins, V&P Scientific, San Diego, CA). The plates are then incubated at 37 degrees C in 5% humidified CO2 for 48 hours. The NCGC in-house luciferase substrate reagent, Buglite, is then added (2.5microl) and plates incubated for 15 minutes, before being transferred to a ViewLux high-throughput CCD imager (PerkinElmer) wherein single end-point measurements of luminescence are acquired using a clear filter. The positive control compound, genistein, will be pinned into dedicated control columns on each plate, including a 16-point 1:3 titration in duplicate, as well as a 10microM maximum activation control, allowing for the normalization of screening activity. DMSO will be pinned into a separate column as a negative control.
All screening operations will be performed on a fully integrated robotic system (Kalypsys, San Diego, CA) containing one RX-130 and two RX-90 anthropomorphic robotic arms (Staubli, Duncan, SC). Library plates will be screened starting from the lowest and proceeding to the highest concentration. Vehicle-only plates, with DMSO being pin-transferred to columns 5-48, will be inserted uniformly at the beginning and the end of each library in order to monitor and record any shifts in the background, which can be affected by reagent dispensers or loss in enzyme activity over time. […]
Potency is read from the fitted curve at half-maximal effect.

Row | Structure (SMILES) | activation | Potency
1 | COc1ccccc1CNc1ccc(-c2nc(-c3ccccc3C)no2)cc1[N+](=O)[O-] | 3.58% | –
2 | C/C(=N\Nc1cccc(C(=O)O)c1)c1ccc2c(c1)Nc1ccccc1S2 | – | 7.08 µM (active)
3 | COC(=O)[C@@H](NC(=O)NCc1cccc(OC)c1)C(C)C | 4.02% | –
4 | Cc1cnc(C(=O)OCC(=O)N2CCc3ccccc32)cn1 | 45.7% | –
5 | C/C(=N\NC(=O)c1cccnc1)c1ccc(-n2ccnc2)cc1 | 14.6% | –
6 | CC(C)CNC(=O)C(=O)Nc1ccc(N(C)C)cc1 | – | 2.24 µM (active)
7 | COc1ccc(S(=O)(=O)n2nc(C)c(S(=O)(=O)N3CCCCCC3)c2C)cc1 | 11.7% | –
8 | COc1cccc(C(O)Cc2nc3ccccc3n2C)c1OC (centres undefined) | 43% | –
9 | CC1CCN(Cc2nc(-c3ccc(Cl)cc3)no2)CC1 | – | 8.91 µM (active)
10 | Cc1cccc(N2CCN(C(=O)c3cc4c(=O)oc5ccccc5c4s3)CC2C)c1 (centres undefined) | 1.26% | –
11 | COc1ccc(-c2cc(C(F)(F)F)nc(SCC(=O)N(C)Cc3ccccc3)n2)cc1OC | -44.2% | –
12 | CCN1CC(CN(C)Cc2nc(-c3ccc(Cl)cc3)no2)CC1=O (centres undefined) | -7.51% | –
13 | COc1cccc(CC(=O)OCC(=O)NCc2ccc3c(c2)OCO3)c1 | -10.7% | –
14 | O=S(=O)(c1cccc(C(F)(F)F)c1)N1CCN(c2nc(-c3cccs3)nc3ccccc23)CC1 | 14.8% | –
15 | CCN(C(=O)Cn1cnc2sc(C)c(S(=O)(=O)N3CCN(c4ncccn4)CC3)c2c1=O)c1ccccc1F | 6.29% | –
16 | NS(=O)(=O)c1ccc(Nc2nc(-c3ccccc3)cs2)cc1 | – | 7.08 µM (active)
17 | CCOc1ccc(CCNC(=O)CN(c2ccc(C)cc2)S(=O)(=O)N(C)C)cc1OCC | -3.76% | –
18 | O=C(Nc1ccc(F)cc1F)c1cnn(-c2ccc(F)cc2)c1-n1cccc1 | -12.7% | –
19 | Cc1ccc(NC(=O)c2csc3c2CCCC3)cc1 | – | 12.6 µM (active)
20 | Cc1nc(COc2cccc(Cl)c2)sc1C(=O)/C=C/N(C)C | 86% | –
21 | CNc1ccc(-c2nc(-c3ccccc3C)no2)cc1[N+](=O)[O-] | -0.0312% | –
22 | CC(=O)c1cccc(NC(=O)Nc2ccc(C)cc2)c1 | – | 14.1 µM (active)
23 | CN(C)c1ccc(/C=C/c2sc3ccccc3[n+]2C)cc1 | -43.7% | –
24 | O=C(c1cccs1)N1CCCC(c2nc(-c3ccc(F)cc3)no2)C1 (centres undefined) | 78.6% | –
25 | N#Cc1ccc(C2N=C(c3ccccc3)NO2)cc1 (centres undefined) | – | 2.51 µM (active)
26 | CC(=O)N1c2ccc(S(=O)(=O)N3CCCCCC3)cc2CC1C(=O)NCc1ccccc1C (centres undefined) | -1.06% | –
27 | CCCNC(=O)CCc1c(C)nc2c(c(C)nn2-c2ccc(C)cc2)c1C | -11.4% | –

Row | Structure (SMILES) | activation | Potency
28 | CC(=O)C1=C(C)NC(=O)NC1c1ccc2c(c1)OCO2 (centres undefined) | -1.73% | –
29 | CN(c1ccccc1)S(=O)(=O)c1ccc(C(=O)NCCc2ccccc2)cc1 | 95.3% | –
30 | CN(C)S(=O)(=O)c1cc(C(=O)Nc2ccn(C)n2)c(Cl)cc1Cl | -1.4% | –
31 | CC(=O)c1ccc(NC(=O)c2cc(-c3cccs3)on2)cc1 | 67.3% | –
32 | Cc1cccc(C(=O)OC(C)CN2CCCC2)c1 (centres undefined) | -7.76% | –
33 | O=C(CSc1nnc(-c2ccncc2)n1-c1ccccc1)Nc1ccc(Cl)c(Cl)c1 | -9.9% | –
34 | Cc1ccc(S(=O)(=O)c2c(Nc3cccc(Cl)c3)sc(C(=O)c3ccc4c(c3)OCO4)c2N)cc1 | -20.3% | –
35 | O=C(N/N=C/c1c[nH]c2ccccc12)c1ccccc1O | – | 8.91 µM (active)
36 | OC[C@@H]1O[C@H](n2cnc3c(SCc4ccccc4)ncnc32)[C@H](O)[C@H]1O | 0% | –
37 | CCS(=O)(=O)N1CCc2cc(C(=O)NCc3ccc(OC)cc3)ccc21 | 0% | –
38 | CC(=O)c1ccc(Nc2nc(C(N)c3ccccc3)cs2)cc1 (centres undefined) | 18.7% | –
39 | COc1ccc2c(c1OC)C(=O)N(c1ncn[nH]1)C2 | 3.12% | –
40 | Cc1ccc(C)c(NC(=O)c2ccc(OC(=O)c3ccco3)cc2)c1 | 46.3% | –
41 | O=C(Nc1ccccc1)c1ccc2c(c1)OCCCO2 | – | 12.6 µM (active)
42 | Cc1cc(NC(=O)CC(C)C)cc(-c2nc3ncccc3o2)c1O | -5.81% | –
43 | CCOC(=O)c1cc(OC(=O)c2ccccc2Cl)n(-c2ccccc2)n1 | 3.87% | –
44 | Cc1cccc2nc(CNc3ccc(F)cc3)cn12 | – | 12.6 µM (active)
45 | C=CCNC(=O)c1cc(-c2ccccc2O)on1 | – | 5.62 µM (active)
46 | COc1cc(OC)c(C2C=C(C(=O)O)Nc3ncnn32)cc1OC (centres undefined) | 10.8% | –
47 | CCOc1ccc(NC(=O)Cn2c(=O)n(CCCC(=O)NCc3ccc4c(c3)OCO4)c(=O)c3ccccc32)cc1 | 7.21% | –
48 | COc1ccc(Cn2c(=O)[nH]c3cc(C(=O)N4CCN(C(=O)c5ccco5)CC4)ccc3c2=O)cc1 | -22.8% | –
49 | N#CNC1=NCN(CCc2ccccc2)CN1 | -31% | –
50 | CCN(CC)S(=O)(=O)c1ccc2c(c1)nc(CN(C)C(=O)Nc1ccc(Cl)cc1)n2C | 2.05% | –
51 | CC1(C)CC(=O)c2cc(C(=O)NCc3ccccc3)c(=O)[nH]c2C1 | 0% | –
52 | CCOC(=O)C(Cc1ccccc1)NC(=O)CCc1c(C)nc2c(c(C)nn2-c2ccc(C)c(C)c2)c1C (centres undefined) | 1.84% | –
53 | S=C(Nc1ccc(Cl)cc1Cl)N1CCCC1 | 97.8% | –
54 | COc1ccc(-c2ocnc2C(=O)Nc2ccc3c(c2)CCC3)cc1 | 43% | –
